# The supplement of paper PMC11732987, “Enantioselective OTUD7B fragment discovery through chemoproteomics screening and high-throughput optimisation” (Communications Chemistry, 2025)
# Values without a mark were called inactive.
# Columns and labels:
# Assay in all cases: log2 ratio of Biotin-Ahx-Ub-VS probe labelling (fragment/DMSO); higher = less target engagement (more negative = stronger competition), active = hit call of the paper (q ≤ 0.05, log2 ratio ≤ -1)
# Details in all cases: compound concentration: 200 uM; treatment time: 3 h
# ALG13 = target: T1, ALG13 (UniProt Q9NP73)
# T1 sequence (whole entry): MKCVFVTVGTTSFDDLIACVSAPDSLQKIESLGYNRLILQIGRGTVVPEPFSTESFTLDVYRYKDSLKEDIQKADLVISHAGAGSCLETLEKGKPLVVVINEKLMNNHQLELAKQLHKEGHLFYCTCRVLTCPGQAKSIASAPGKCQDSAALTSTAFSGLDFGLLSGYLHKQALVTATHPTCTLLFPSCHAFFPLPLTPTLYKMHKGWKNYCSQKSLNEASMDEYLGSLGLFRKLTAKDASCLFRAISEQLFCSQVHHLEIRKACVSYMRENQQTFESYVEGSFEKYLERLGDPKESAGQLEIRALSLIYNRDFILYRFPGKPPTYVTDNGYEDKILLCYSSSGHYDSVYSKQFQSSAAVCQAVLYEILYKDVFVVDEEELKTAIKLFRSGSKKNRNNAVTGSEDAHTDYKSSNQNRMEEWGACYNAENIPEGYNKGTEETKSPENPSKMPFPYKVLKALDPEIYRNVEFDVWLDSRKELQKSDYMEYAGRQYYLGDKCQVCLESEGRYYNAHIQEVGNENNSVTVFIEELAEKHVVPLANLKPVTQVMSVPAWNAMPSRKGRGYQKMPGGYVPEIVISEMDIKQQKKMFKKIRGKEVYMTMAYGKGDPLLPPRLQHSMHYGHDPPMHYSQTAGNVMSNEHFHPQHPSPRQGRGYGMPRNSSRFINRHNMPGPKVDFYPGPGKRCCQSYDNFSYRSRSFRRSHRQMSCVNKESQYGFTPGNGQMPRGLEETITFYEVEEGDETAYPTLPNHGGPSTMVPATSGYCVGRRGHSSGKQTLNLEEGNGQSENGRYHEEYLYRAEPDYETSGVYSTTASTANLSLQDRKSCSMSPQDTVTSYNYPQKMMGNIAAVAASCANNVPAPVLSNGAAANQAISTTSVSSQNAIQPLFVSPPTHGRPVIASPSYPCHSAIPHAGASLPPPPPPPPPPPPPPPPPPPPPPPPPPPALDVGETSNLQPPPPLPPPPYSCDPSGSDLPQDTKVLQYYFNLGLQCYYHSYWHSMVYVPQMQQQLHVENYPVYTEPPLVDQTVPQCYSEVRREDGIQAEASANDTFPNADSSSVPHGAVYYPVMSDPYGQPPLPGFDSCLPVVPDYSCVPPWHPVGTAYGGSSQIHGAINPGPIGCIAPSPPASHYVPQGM
# Summary of the method: (§1)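 Labelling with Biotin-Ahx-Ub-VS (0.5 µM final, 1 h) followed a 3 h triplicate treatment of HEK293T lysate (495 µg per sample, Tris/CHAPS/IGEPAL buffer with protease inhibitors) with fragment at 200 µM or vehicle. Labelled DUBs were NeutrAvidin-enriched, digested with LysC and trypsin, and run by diaPASEF LC-MS/MS. The values, average log2 fragment/vehicle ratios by unpaired t-test, come from global-median-normalised Spectronaut label-free quantities. Proteins with ≥2 unique peptides were used.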
# ATXN3 = ATXN3 (UniProt P54252)
# Summary of the method: as §1
# BAP1 = target: T2, BAP1 (UniProt Q92560)
# T2 sequence (whole entry): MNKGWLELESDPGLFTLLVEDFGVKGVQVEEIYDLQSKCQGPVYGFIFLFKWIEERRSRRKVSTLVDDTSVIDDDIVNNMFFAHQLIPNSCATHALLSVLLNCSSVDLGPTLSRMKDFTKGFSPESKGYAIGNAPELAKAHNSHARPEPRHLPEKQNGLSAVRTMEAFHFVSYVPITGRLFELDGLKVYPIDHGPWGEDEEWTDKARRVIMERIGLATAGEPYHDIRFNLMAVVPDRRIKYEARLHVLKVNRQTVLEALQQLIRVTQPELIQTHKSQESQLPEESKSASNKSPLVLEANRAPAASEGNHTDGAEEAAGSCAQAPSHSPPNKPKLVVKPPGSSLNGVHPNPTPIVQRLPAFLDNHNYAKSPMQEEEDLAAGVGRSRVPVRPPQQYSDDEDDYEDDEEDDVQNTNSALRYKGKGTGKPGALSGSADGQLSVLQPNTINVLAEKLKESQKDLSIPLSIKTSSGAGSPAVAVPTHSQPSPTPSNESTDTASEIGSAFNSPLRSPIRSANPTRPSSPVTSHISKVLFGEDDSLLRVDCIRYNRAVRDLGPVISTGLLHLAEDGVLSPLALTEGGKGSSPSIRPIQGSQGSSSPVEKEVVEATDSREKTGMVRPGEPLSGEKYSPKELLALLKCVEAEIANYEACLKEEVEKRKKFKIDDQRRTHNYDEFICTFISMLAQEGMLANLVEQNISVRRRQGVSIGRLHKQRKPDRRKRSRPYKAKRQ
# Summary of the method: as §1
# EIF3F = EIF3F (UniProt O00303)
# Summary of the method: as §1
# EIF3H = EIF3H (UniProt O15372)
# Summary of the method: as §1
# FAM105A = target: T3, FAM105A (UniProt Q9NUU6)
# T3 sequence (whole entry): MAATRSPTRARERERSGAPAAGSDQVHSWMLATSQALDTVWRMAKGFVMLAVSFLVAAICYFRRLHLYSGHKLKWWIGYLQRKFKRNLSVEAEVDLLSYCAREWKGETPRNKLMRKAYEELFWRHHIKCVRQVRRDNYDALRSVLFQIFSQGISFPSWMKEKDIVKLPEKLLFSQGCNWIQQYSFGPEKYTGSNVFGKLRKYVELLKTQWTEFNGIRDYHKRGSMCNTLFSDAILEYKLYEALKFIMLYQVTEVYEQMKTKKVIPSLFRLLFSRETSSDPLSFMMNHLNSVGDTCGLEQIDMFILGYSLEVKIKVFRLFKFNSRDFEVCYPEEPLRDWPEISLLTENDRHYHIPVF
# Summary of the method: as §1
# OTUB1 = OTUB1 (UniProt Q96FW1)
# Summary of the method: as §1
# OTUD4 = target: T4, OTUD4 (UniProt Q01804)
# T4 sequence (whole entry): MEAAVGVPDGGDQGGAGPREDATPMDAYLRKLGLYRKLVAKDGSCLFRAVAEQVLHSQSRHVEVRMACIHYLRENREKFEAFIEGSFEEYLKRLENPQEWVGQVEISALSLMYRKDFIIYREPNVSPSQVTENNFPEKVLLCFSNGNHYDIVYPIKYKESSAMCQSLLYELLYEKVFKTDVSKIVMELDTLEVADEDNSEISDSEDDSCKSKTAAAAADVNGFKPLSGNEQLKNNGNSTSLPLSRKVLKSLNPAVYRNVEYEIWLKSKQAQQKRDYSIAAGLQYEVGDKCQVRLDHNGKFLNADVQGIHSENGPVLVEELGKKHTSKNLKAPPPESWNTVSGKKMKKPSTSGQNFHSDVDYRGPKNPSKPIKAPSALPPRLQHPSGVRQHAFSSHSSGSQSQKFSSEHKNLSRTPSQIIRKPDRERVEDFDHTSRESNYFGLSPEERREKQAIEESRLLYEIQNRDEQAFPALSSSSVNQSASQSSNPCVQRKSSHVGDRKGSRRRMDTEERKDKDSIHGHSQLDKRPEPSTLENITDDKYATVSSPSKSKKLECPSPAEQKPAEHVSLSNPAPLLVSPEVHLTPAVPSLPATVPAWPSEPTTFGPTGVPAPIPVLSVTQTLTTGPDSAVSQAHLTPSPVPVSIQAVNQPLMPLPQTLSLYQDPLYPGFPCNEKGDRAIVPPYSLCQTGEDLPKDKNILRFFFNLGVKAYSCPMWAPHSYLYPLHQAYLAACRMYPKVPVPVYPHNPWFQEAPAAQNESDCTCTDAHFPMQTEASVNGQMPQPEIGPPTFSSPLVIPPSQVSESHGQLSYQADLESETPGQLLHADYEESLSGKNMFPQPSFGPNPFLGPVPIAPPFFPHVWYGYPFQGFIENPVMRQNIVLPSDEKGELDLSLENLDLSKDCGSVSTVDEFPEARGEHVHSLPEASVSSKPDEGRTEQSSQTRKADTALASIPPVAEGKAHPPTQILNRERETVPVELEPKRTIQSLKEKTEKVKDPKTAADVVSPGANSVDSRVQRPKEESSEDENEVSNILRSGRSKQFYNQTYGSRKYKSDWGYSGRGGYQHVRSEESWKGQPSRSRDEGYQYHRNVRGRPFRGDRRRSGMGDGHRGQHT
# Summary of the method: as §1
# OTUD5 = target: T5, OTUD5 (UniProt Q96G74)
# T5 sequence (whole entry): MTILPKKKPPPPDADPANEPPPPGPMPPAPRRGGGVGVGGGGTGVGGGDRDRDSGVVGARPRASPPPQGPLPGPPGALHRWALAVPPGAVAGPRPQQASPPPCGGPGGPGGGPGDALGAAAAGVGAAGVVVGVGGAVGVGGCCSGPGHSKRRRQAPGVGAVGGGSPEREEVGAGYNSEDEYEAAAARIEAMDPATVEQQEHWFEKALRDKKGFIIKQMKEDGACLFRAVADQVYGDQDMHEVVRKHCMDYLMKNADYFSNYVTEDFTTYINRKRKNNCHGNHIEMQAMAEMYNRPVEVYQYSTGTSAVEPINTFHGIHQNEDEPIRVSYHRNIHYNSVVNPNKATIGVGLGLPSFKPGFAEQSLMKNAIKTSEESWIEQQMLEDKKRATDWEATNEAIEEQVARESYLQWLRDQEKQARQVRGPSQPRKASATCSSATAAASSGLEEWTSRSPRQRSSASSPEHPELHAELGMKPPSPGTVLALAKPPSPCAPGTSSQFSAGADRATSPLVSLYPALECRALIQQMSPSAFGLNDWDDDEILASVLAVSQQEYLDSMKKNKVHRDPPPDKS
# Summary of the method: as §1
# EIF3F, sequence (O00303 whole entry): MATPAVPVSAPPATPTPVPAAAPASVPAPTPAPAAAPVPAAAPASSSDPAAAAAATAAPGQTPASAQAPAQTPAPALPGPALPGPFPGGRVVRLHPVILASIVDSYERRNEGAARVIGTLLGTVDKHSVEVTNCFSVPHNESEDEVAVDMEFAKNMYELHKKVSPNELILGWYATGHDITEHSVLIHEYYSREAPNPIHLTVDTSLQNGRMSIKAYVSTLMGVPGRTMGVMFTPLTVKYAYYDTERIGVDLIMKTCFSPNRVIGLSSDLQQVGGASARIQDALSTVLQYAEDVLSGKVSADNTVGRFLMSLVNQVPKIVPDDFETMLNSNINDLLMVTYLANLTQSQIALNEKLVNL
# ATXN3, sequence (P54252 whole entry): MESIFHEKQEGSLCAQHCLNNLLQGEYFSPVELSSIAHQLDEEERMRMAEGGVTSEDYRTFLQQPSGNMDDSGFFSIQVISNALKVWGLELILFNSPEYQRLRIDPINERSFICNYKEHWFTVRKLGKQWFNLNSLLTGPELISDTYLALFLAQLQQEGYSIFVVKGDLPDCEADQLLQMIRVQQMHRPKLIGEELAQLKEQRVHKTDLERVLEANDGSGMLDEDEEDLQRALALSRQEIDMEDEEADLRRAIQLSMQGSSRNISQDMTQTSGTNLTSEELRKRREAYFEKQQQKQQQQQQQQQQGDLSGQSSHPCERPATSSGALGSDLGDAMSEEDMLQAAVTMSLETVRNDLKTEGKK
# EIF3H, sequence (O15372 whole entry): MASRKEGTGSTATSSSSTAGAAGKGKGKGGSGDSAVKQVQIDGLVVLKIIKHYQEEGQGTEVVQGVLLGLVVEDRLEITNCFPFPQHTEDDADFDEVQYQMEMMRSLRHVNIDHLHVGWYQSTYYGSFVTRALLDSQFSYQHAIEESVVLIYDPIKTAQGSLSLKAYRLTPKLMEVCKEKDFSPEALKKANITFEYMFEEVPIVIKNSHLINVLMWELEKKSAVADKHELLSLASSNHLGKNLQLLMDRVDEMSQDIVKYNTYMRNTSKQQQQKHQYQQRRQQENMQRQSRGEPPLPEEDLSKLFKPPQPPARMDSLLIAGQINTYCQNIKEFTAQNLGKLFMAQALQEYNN
# OTUB1, sequence (Q96FW1 whole entry): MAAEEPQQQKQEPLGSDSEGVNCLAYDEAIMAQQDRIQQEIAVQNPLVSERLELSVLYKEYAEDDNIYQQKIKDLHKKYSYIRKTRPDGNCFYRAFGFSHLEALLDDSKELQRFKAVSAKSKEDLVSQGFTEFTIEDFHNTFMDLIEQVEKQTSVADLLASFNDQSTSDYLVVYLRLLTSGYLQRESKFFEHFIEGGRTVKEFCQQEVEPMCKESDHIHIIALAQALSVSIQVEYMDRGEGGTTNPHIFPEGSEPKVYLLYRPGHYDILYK
structure (smiles),measurement,setting,value
CC1CCc2onc(CNC(=O)CCl)c2C1 (centres undefined),log2 ratio of Biotin-Ahx-Ub-VS probe labelling,ALG13,0.206
same,log2 ratio of Biotin-Ahx-Ub-VS probe labelling,ATXN3,0.065
same,log2 ratio of Biotin-Ahx-Ub-VS probe labelling,BAP1,-1.22 (active)
same,log2 ratio of Biotin-Ahx-Ub-VS probe labelling,EIF3F,-0.165
same,log2 ratio of Biotin-Ahx-Ub-VS probe labelling,EIF3H,-0.00651
same,log2 ratio of Biotin-Ahx-Ub-VS probe labelling,FAM105A,0.123
same,log2 ratio of Biotin-Ahx-Ub-VS probe labelling,OTUB1,0.048
same,log2 ratio of Biotin-Ahx-Ub-VS probe labelling,OTUD4,-0.0637
same,log2 ratio of Biotin-Ahx-Ub-VS probe labelling,OTUD5,0.0465
